The record followed here is PubChem BioAssay (NCATS).

One experiment has as its system CAOV3. Put plainly: Primary qHTS to identify gynecologic anti-cancer compounds using libraries of approved drugs and bioactive compounds (AID 1345084). Further: nearly all actives have a fitted effect of over 55% in size. The conditions noted are these: Gynecologic cancer cell panel viability, ATPlite luminescence, 48 h; series mostly up to 57.5 µM. Summed up: (§1)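 Cytotoxicity screen measuring ATP content by luciferase luminescence. Each compound is applied at five concentrations for 48 h at 37 C with 5% CO2.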
On the technique in general: qHTS replaces the single test concentration by a dilution series.

The subject of the next experiment is CASKI. The experiment is described as above. The conditions noted are these: Gynecologic cancer cell panel viability, ATPlite luminescence, 48 h; series mostly up to 57.5 µM. In a few lines:
as §1
In general terms: Cellular ATP, detected with luciferase, serves as a proxy for viable cell number.

A further experiment has as its system Es-2. The experiment is described as above. The note with it: Gynecologic cancer cell panel viability, ATPlite luminescence, 48 h; series mostly up to 57.5 µM. Summed up:
as §1

The test system of another experiment is HeLa. The experiment is described as above. The conditions noted are these: Gynecologic cancer cell panel viability, ATPlite luminescence, 48 h; series mostly up to 57.5 µM. In a few lines: as §1
In a further experiment the test system is Hek293T. The experiment is described as above. The conditions noted are these: Gynecologic cancer cell panel viability, ATPlite luminescence, 48 h, control line for the selectivity index; series mostly up to 57.5 µM. Summed up:
as §1

The subject of a further experiment is JEG-3. The experiment is described as above. The note with it: Gynecologic cancer cell panel viability, ATPlite luminescence, 48 h; series mostly up to 57.5 µM. Summed up: as §1
The subject of another experiment is OV90. The description is as above. The conditions noted are these: Gynecologic cancer cell panel viability, ATPlite luminescence, 48 h; series mostly up to 57.5 µM. Summed up:
as §1

A further experiment deals with PA-1. The experiment is described as above. The conditions noted are these: Gynecologic cancer cell panel viability, ATPlite luminescence, 48 h; series mostly up to 57.5 µM. Summed up: as §1
The subject of a further experiment is SKOV3. The experiment is described as above. The conditions noted are these: Gynecologic cancer cell panel viability, ATPlite luminescence, 48 h; series mostly up to 57.5 µM. In a few lines: as §1
Another experiment deals with Tov-21-G. Described as above. The conditions noted are these: Gynecologic cancer cell panel viability, ATPlite luminescence, 48 h; series mostly up to 57.5 µM. Summed up:
as §1

The next experiment concerns Tov112D. The experiment is described as above. The conditions noted are these: Gynecologic cancer cell panel viability, ATPlite luminescence, 48 h; series mostly up to 57.5 µM. Summed up:
as §1

For another experiment, the system named is C33A. Described as above. The note with it: Gynecologic cancer cell panel viability, ATPlite luminescence, 48 h; series mostly up to 57.5 µM. In a few lines: as §1
Experiment [1] can be described thus: qHTS assay to identify inhibitors of the type 1 interferon - major histocompatibility complex class I in skeletal muscle: Counter screen cell viability and HiBit confirmation (AID 1347412). On all read-outs here: nearly all actives have a fitted effect of over 60% in size. The note with it: iHSKM muscle cells + IFN-b, HiBiT or CellTiter-Glo, 24 h; for activity change, negative = inhibition: at 45.9 µM (top of the series). Summed up: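 Human myoblast knock-in line, 4.0 ng/ml IFN-beta stimulation, 24 h compound treatment. Endpoints: HiBiT lytic luminescence (HLA-B level) and CellTiter Glo (ATP). Dosing 12 concentrations, 3-fold steps, 46 uM highest final.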

Values joined by “and” are separate entries in the source; they are usually repeats but may differ in a detail not shown here. Identical values can stand only once. Inconclusive results are not listed. A number with no mark means an inactive call. Active and inactive are the calls of the source. The call rests on the fitted dose curve; in most records, active means well fitted curve in the direction sought with a large enough effect; inconclusive means small, poorly fitted or top-dose-only effect, or another doubt; inactive means no such curve, though single readings can be large; an effect the other way counts as inactive or inconclusive.
On the % scale 0 is the no-effect control and ±100 the full control effect; potency means the concentration at half of the fitted maximal effect.

As for `CC(C)CCC[C@@H](C)[C@H]1CC[C@H]2[C@@H]3CC(=O)[C@H]4C[C@@H](O)CC[C@]4(C)[C@H]3CC[C@]12C`, the Potency result in the experiment with CAOV3, in the experiment with CASKI, with Es-2, with HeLa, in the experiment on Hek293T and with JEG-3 was “inactive” each time. The Potency entry in the experiment on OV90, in the experiment with PA-1, in the experiment on SKOV3, in the experiment with Tov-21-G and in the experiment with Tov112D was “inactive” each time.
On to `O=S(=O)(NCC1CC1)c1ccc(Nc2nccc(N3CCCc4cc(O)ccc43)n2)cc1`, for which the results for the Potency in the experiment on C33A and in the experiment on PA-1 were 31.6 µM (active) and 10 µM (active), respectively. In the experiment with OV90, the Potency entry was “inactive”.
With `CCCCNc1ncc2c(-c3ccc(CN4CCN(C)CC4)cc3)cn(C3CCC(O)CC3)c2n1` (stereo not given), the Potency result in the experiment with C33A, in the experiment with Hek293T and in the experiment with JEG-3 was “inactive” throughout. In addition, the Potency was 1.78 µM (active) with HeLa; 6.31 µM (active) in the experiment with PA-1; 3.55 µM (active) in the experiment with SKOV3; 7.94 µM (active) in the experiment on Tov-21-G; 3.94 µM (active) and 14 µM (active) in experiment [1] (HiBiT); 7.01 µM (active) in experiment [1] (Viability).
`COc1cc(C(=O)NC2CCN(C)CC2)c(F)cc1Nc1ncc2c(n1)N(C1CCCC1)CC(F)(F)C(=O)N2C`: the figures for the Potency in the experiment on C33A, in the experiment on Es-2 and in the experiment on PA-1 were 0.282 µM (active), 35.5 µM (active) and 0.158 µM (active), respectively. Also, the activity change, negative = inhibition in experiment [1] (Viability) is -23.9%.
For `CC(Nc1ncnc2nc[nH]c12)c1cc2cccc(Cl)c2c(=O)n1-c1ccccc1` (stereo not given), the Potency entry with CAOV3, with Es-2, with HeLa, in the experiment with JEG-3, in the experiment with OV90 and in the experiment on PA-1 was “inactive” throughout. Also, the Potency entry in the experiment on Tov-21-G and in the experiment on Tov112D was “inactive” in each case.
As for `CNC(=O)c1ccccc1Nc1nc(Nc2ccc3c(c2OC)CCCC(N2CCN(CCO)CC2)C3)ncc1Cl` (stereo not given), the Potency in the experiment on CAOV3 is 10 µM (active); in the experiment on CASKI it was 17.8 µM (active); in the experiment on PA-1 it was 11.2 µM (active); with SKOV3, 3.98 µM (active); with Tov-21-G, 10 µM (active). The Potency result with JEG-3 is “inactive”.
On to `Cc1cc(-c2cc(O)ccc2Cl)cc2nnc(Nc3ccc(OCCN4CCCC4)cc3)nc12`, for which the values for the Potency in the experiment on CAOV3 and in the experiment on SKOV3 were 11.2 µM (active) and 28.2 µM (active), respectively.
As to `Cc1cccc(/C=N/Nc2cc(N3CCOCC3)n3nc(-c4ccncc4)cc3n2)c1`, the Potency with CAOV3 is 8.91 µM (active); in the experiment on OV90, 2 µM (active); in the experiment with Tov112D, 3.98 µM (active).
Consider `COc1cc(N2CCOCC2)ccc1Nc1ncc(Cl)c(Nc2ccccc2NS(C)(=O)=O)n1`, for which the Potency in the experiment with CAOV3 is 3.55 µM (active); with CASKI, 8.91 µM (active); in the experiment with HeLa, 3.16 µM (active); in the experiment on PA-1 it was 2.82 µM (active); in the experiment on Tov-21-G, 3.16 µM (active).
Regarding `COc1ccc(-c2cnc(-c3cccc4c3-c3ccccc3C4=O)o2)cc1`, the Potency result with CAOV3 is “inactive”. Besides, the Potency is 0.158 µM (active) in the experiment with Es-2; 0.199 µM (active) in the experiment with HeLa; 2 µM (active) with JEG-3; 0.355 µM (active) with PA-1; 0.158 µM (active) in the experiment on SKOV3; 0.141 µM (active) in the experiment with Tov-21-G. Besides, the Potency in the experiment with Tov112D is 0.178 µM (active).
On to `CN(C)c1nc(NC2CCC(NCCc3ccc(Br)cc3OC(F)(F)F)CC2)nc2ccccc12` (stereo not given), for which the Potency is 3.98 µM (active) with CAOV3; 25.1 µM (active) in the experiment on Hek293T; 20 µM (active) in the experiment on JEG-3; 14.1 µM (active) in the experiment with OV90; 14.1 µM (active) with SKOV3.
`COc1cc(C(=O)NC2CCN(C)CC2)ccc1Nc1ncc2c(n1)N(C1CCCC1)CC(F)(F)C(=O)N2C`: the Potency with CAOV3 was 25.1 µM (active); with OV90, 22.4 µM (active); in the experiment on PA-1, 0.251 µM (active); in the experiment with SKOV3 it was 15.8 µM (active).
On to `Cc1cc(OCc2nnc(SC3CCCC3)n2-c2cccnc2)ccc1-c1ccc(S(C)(=O)=O)cc1`, for which the Potency is 31.6 µM (active) in the experiment on CAOV3; 31.6 µM (active) with HeLa; 1.78 µM (active) in the experiment on OV90; 12.6 µM (active) in the experiment on PA-1; 0.794 µM (active) with SKOV3; 28.2 µM (active) in the experiment with Tov-21-G. The Potency in the experiment on Tov112D is 31.6 µM (active). Besides, the activity change, negative = inhibition in experiment [1] (Viability) is -25.3%.
For `CCC1=CC2CN(C1)Cc1c([nH]c3ccccc13)[C@@](C(=O)OC)(c1cc3c(cc1OC)N(C)[C@H]1[C@@](O)(C(=O)OC)[C@H](OC(C)=O)[C@]4(CC)C=CCN5CC[C@]31[C@@H]54)C2` (stereo not given in full), the Potency result in the experiment with CAOV3 and with CASKI was “inactive” each time. In addition, the Potency with Es-2 is 0.282 µM (active); in the experiment on HeLa it was 0.126 µM (active); with Tov-21-G, 0.0891 µM (active); in the experiment with Tov112D, 0.0708 µM (active).
As for `CN1CCN(Cc2ccc(-c3cnc4[nH]cc(-c5ccc6[nH]ccc6c5)c4c3)cc2)CC1`, the Potency is 22.4 µM (active) in the experiment on CAOV3; 22.4 µM (active) in the experiment on Es-2; 31.6 µM (active) with HeLa; 10 µM (active) in the experiment with OV90; 12.6 µM (active) with PA-1; 14.1 µM (active) in the experiment with SKOV3. Moreover, the Potency in the experiment with Tov-21-G is 20 µM (active).
As for `CCC(C)C(=O)OC1CC(O)C23C4OCC5(C(O)CC2C1(C)C(O)O4)C3C(=O)C(O)C1(C)C(O)(c2ccoc2)CC2OC251` (stereo not given), the Potency in the experiment with CAOV3 is 3.98 µM (active); in the experiment on Es-2 it was 8.91 µM (active); in the experiment with OV90, 1.26 µM (active); in the experiment on PA-1, 3.16 µM (active); in the experiment on SKOV3, 3.16 µM (active); with Tov112D, 3.55 µM (active). The Potency entry with CASKI and in the experiment on JEG-3 was “inactive” each time.
For `Cc1ccc(C(=O)N(CCCN)C(c2nc3cc(Cl)ccc3c(=O)n2Cc2ccccc2)C(C)C)cc1` (stereo not given), the Potency with CAOV3 and in the experiment with CASKI was 25.1 µM (active) throughout. Moreover, the Potency entry in the experiment on OV90 is “inactive”.
For the compound `COc1cc2c(cc1O)CC[C@H]1[C@@H]2CC[C@]2(C)[C@H](O)CC[C@@H]12`, the Potency entry in the experiment on CAOV3 and with OV90 was “inactive” in each case. Moreover, the Potency with Es-2 was 3.98 µM (active); with HeLa, 3.16 µM (active); in the experiment with SKOV3, 3.16 µM (active); with Tov112D it was 1 µM (active).
Regarding `NCCCNc1ccc(Nc2nccc(Nc3cc(C4CC4)[nH]n3)n2)cc1`, the Potency is 3.98 µM (active) with CASKI; 2.24 µM (active) in the experiment with Es-2; 4.47 µM (active) in the experiment on HeLa; 1.41 µM (active) in the experiment with Hek293T; 8.91 µM (active) in the experiment on OV90; 1.12 µM (active) in the experiment with PA-1. Moreover, the figures for the Potency in the experiment on SKOV3, in the experiment with Tov-21-G and in the experiment with Tov112D were 7.08 µM (active), 3.98 µM (active) and 2.82 µM (active), respectively. Moreover, the Potency entry in the experiment with JEG-3 was “inactive”.
As to `CC(C)c1nc(-c2ccc(NC(=O)Nc3cccc(C(F)(F)F)c3)c3ccccc23)c2c(N)nccn12`, the Potency was 22.4 µM (active) with CAOV3; 12.6 µM (active) in the experiment with Es-2; 31.6 µM (active) in the experiment on HeLa; 15.8 µM (active) in the experiment with Hek293T; 1.58 µM (active) with OV90; 12.6 µM (active) in the experiment on PA-1. Besides, the Potency in the experiment with SKOV3 was 28.2 µM (active). Moreover, the Potency entry with JEG-3 was “inactive”.
On to `CC[C@]12C=CCN3CC[C@@]4(c5cc([C@@]6(C(=O)OC)C[C@H]7C[C@@H](C(C)(F)F)CN(Cc8c6[nH]c6ccccc86)C7)c(OC)cc5N(C)[C@H]4[C@@](O)(C(=O)OC)[C@@H]1OC(C)=O)[C@@H]32`, for which, in the experiment with CAOV3, the Potency entry is “inactive”. In addition, the Potency is 1 µM (active) in the experiment with Es-2; 0.631 µM (active) in the experiment on HeLa; 0.355 µM (active) with PA-1; 0.562 µM (active) with Tov-21-G; 0.251 µM (active) in the experiment on Tov112D.
